About 2,600 (16%) of roughly 16,000 compounds were called active. Not shown: some 20% with an inconclusive outcome. Calls come from the whole dose curve; as a rule, active = well fitted curve in the direction sought with a large enough effect; inconclusive = small, poorly fitted or top-dose-only effect, or effect the other way; inactive = no such curve, though single readings can be large or run the other way. The list is a sample of the results.
Biological target: Cytochrome P450 2D6 (Homo sapiens) (UniProt P10635)
Test: Cytochrome panel assay with activity outcomes
Details: recombinant CYP, pro-luciferin dealkylation, luminescence, p450-cyp2d6; series mostly up to 57.1 µM
% is set by controls: 0 for no effect and ±100 for the full control effect.

Chain of Cytochrome P450 2D6 (Homo sapiens) (P10635 whole entry, looked up): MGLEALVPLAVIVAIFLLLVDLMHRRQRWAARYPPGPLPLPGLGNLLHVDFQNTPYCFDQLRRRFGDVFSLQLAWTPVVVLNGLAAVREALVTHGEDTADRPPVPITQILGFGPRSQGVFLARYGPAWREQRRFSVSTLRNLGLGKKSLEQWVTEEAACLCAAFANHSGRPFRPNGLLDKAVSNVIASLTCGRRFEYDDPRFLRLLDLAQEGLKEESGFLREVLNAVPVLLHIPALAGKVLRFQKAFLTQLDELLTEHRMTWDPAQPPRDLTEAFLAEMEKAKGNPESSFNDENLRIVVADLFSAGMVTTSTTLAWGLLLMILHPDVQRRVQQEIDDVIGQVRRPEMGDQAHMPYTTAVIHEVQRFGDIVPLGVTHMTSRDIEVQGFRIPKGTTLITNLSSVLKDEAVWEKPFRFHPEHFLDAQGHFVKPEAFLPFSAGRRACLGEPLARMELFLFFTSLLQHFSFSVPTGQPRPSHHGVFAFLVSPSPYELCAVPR

SMILES	AC50	activity, negative = inhibition
CCOC(=O)c1c(-c2ccccc2)nc2ccc(Cl)cn12	inactive	
CC(CCc1ccccc1)NC(=O)/C=C/c1ccccc1 (centres undefined)	inactive	
O=C(Nc1ccccc1N1CCN(C(=O)c2ccccc2)CC1)c1cc(Br)ccc1Cl	inactive	
C[N+](C)(C)c1ncnc2c1ncn2[C@@H]1CCCCO1		-6.66% [at 11.4 µM] (inactive)
CC(C)NC(=O)N1CCCC2(CCN(C(=O)c3ccncc3)CC2)C1	inactive	
CCCn1nc2cc(C(=O)NCCCCc3ccccc3)ccc2c1OCC	7.94 µM (active)	
CCN(CC(=O)Nc1ccc([N+](=O)[O-])cc1OC)c1ccccc1	14.1 µM (active)	
Clc1ccc(-c2nnc(-c3ccccc3)c(N3CCSCC3)n2)cc1	inactive	
O=C1CN(c2nc(-c3ccccc3)c3cc(Br)ccc3n2)c2ccccc2N1	inactive	
Cc1ccc(-c2cccc(OC(=O)c3ccccc3F)c2)cc1	inactive	
S=C(S)NCCCn1ccnc1	0.794 µM (active)	
CCN(CC)CCOc1ccc(/C(=C(\Cl)c2ccccc2)c2ccccc2)cc1	5.01 µM (active)	
Cc1ccccc1OC1C(=O)N(Cc2ccc3c(c2)OCO3)C1c1sccc1C (centres undefined)	8.91 µM (active)	
COC(=O)c1ccccc1NC(=O)CSc1nnc(C(CO)NC(=O)c2ccccc2Cl)n1C (centres undefined)	inactive	
CCC(C)n1nnc2c(=O)oc3ccccc3c21 (centres undefined)	inactive	
COc1ccc([N+](=O)[O-])cc1NC(=S)NC(NC(=O)Cc1ccc(OC)c(OC)c1)C(Cl)(Cl)Cl (centres undefined)	0.355 µM (active)	
COc1cccc(Nc2ncc3nc(-c4ccccc4)c(=O)n(C)c3n2)c1	inactive	
NC(=O)c1nn(-c2ccccc2)c(=O)cc1O	inactive	
CC(=O)Nc1cccc(N2C(=O)CCC2=O)c1	inactive	
CCOC(=O)CC(NC(=O)c1ccco1)c1ccc(OC)cc1 (centres undefined)	inactive	
CN(C)Cc1ccccc1-c1nccc(N(C)Cc2ccco2)n1	0.794 µM (active)	
Cc1cc(NC(=O)c2c([N+](=O)[O-])c(C)nn2C)no1	inactive	
Cc1ccc(C)c(-c2cc(C(=O)Nc3nccs3)c3ccccc3n2)c1	inactive	
O=S(=O)(c1ccccc1)N1CCC2(CCCN(Cc3ccncc3)C2)CC1	1 µM (active)	

SMILES	AC50	activity, negative = inhibition
O=C(Oc1ccccc1)N1CCC2(CC1)CN(c1ccccn1)C2	inactive	
COc1ccc(Oc2ncc3nc(-c4cccs4)c(=O)n(Cc4cccc(OC)c4)c3n2)cc1	inactive	
c1ccc(CNc2ccnc(-c3ccoc3)n2)cc1	20 µM (active)	
CC(=O)N1CCC2(CC1)CCN(c1ccccn1)CC2	inactive	
Cc1nnsc1SCC(=O)O	inactive	
Cc1nc2ccc3nc(NC(=O)c4ccc(S(=O)(=O)N5CCOCC5)cc4)sc3c2s1	inactive	
COc1ccc2[nH]cc(CCNc3ncncc3-c3ccccc3C)c2c1	1.26 µM (active)	
O=C(/C=C\c1ccccc1)c1ccccc1O		-5.64% [at 11.4 µM] (inactive)
CC(=O)N1CCN(c2ccc(NC(=O)c3ccc(C)cc3)cc2)CC1	inactive	
CCCCNC(=O)NS(=O)(=O)c1ccc(C(=O)OC(C)C)o1	inactive	
COc1ccc(C2/C(=C(/O)c3ccc4c(c3)CC(C)O4)C(=O)C(=O)N2CCN2CCOCC2)cc1 (centres undefined)	inactive	
CC(=O)N[C@@H](C(=O)O)C(C)(C)SN=O	inactive	
CCS(=O)(=O)N1CCC(C(=O)NCc2ccccc2OC)CC1	inactive	
CC1(O)CC(=O)N(c2ccccc2)O1 (centres undefined)	inactive	
COc1ccc(CNc2ncnc3ccc(-c4ccccc4C#N)cc23)c(OC)c1	inactive	
Cc1ccc(OC(=O)c2cccc(C(=O)Oc3ccc(C)cn3)n2)nc1	inactive	
Cc1ccc(/C=N\Nc2nc3ccc(Cl)cc3[nH]2)o1	3.55 µM (active)	
O=C(NC(=S)Nc1ccc(Oc2ccc(Cl)cc2)cc1)c1ccccc1	inactive	
COc1ccccc1CNc1ncnc2ccc(-c3ccoc3)cc12	3.16 µM (active)	
CCOC(=O)C1=C(C)NC2=C(C(=O)C(C(=O)OCC)C(c3ccc(OC)cc3)C2)C1c1ccccn1 (centres undefined)	inactive	
O=C(c1ccncc1)N1CCC[C@@]2(CCN(c3ccccn3)C2)C1	inactive	
Nc1ccc(S(=O)(=O)NC(=O)c2ccccc2)cc1	inactive	
Cn1c(=O)c2c(ncn2CCO)n(C)c1=O	inactive	
Cc1ccc(CCNC(=O)C2CC(c3ccccc3[N+](=O)[O-])=NO2)cc1 (centres undefined)	2.51 µM (active)	

SMILES	AC50	activity, negative = inhibition
CC(=O)Oc1cc(C(F)(F)F)ccc1C(=O)O	inactive	
Cn1cccc1C(=O)N1CCC2(CC1)CCN(c1ccccc1)CC2	inactive	
Cc1cccc(C)c1NC(=O)CCN1C(=O)C2C3CCC(C3)C2C1=O (centres undefined)	inactive	
O=C(NNC(=O)c1ccncc1)c1ccncc1		-4.63% [at 11.4 µM] (inactive)
COc1ccc(-c2nn(-c3ccccc3)cc2/C=N/NC(=O)c2ccc(Br)o2)cc1	inactive	
CCCCc1c(O)nc(SCCN(C)C)n(-c2ccccc2)c1=O	inactive	
Cc1ccc(NC(=S)N2CCN(CCN3C(=O)c4cccc5cccc(c45)C3=O)CC2)cc1	inactive	
Cc1noc(C)c1-c1nc(Nc2ccccc2)c2ccccc2n1	inactive	
O=[N+]([O-])c1ccc(Cl)c(-c2ccc(/C=N/c3c(-c4ccco4)nc4ccccn34)o2)c1	inactive	
CCCC/C=C/C(NC(=O)c1ccc(-c2ccccc2)cc1)c1ccccc1 (centres undefined)	inactive	
CC1CCC(C(=O)NC(C(=O)N2CCC(N3CCCCC3)CC2)C(C)C)CC1 (centres undefined)	inactive	
CC(=O)c1ccc(N2CCC(c3cc(-c4ccc(Cl)cc4Cl)n[nH]3)CC2)c([N+](=O)[O-])c1	inactive	
O=C1C2=CC[C@@H]3C(=O)N(c4ccc(F)cc4F)C(=O)[C@H]3[C@H]2[C@H](O)[C@H]2O[C@H]12		6.42% [at 11.4 µM] (inactive)
O=C(NCCOC12CC3CC(CC(C3)C1)C2)c1cccc(Br)c1	inactive	
CCOC(=O)C1CCCN(c2ncnc3c2cnn3-c2ccc(Cl)cc2)C1 (centres undefined)	inactive	
CCOC(=O)c1sc2c(c1C)c(=O)c(C(=O)OCC)cn2CC	inactive	
COc1ccc(N(C(=O)Cn2nnc3ccccc32)C2(C(=O)NC3CCCC3)CCCCC2)cc1	11.2 µM (active)	
O=C(COc1ccc(Br)cc1)Nc1ccc([N+](=O)[O-])cn1	inactive	
O=C(O)c1cc(-c2ccc(-c3ccccc3)cc2)nc2cc3ccccc3cc12		-10.7% [at 11.4 µM] (inactive)
Cc1cnn(-c2cc(N/N=C/c3ccccc3F)ncn2)c1	inactive	
COC(=O)c1c(NC(=O)Cn2cc([N+](=O)[O-])cn2)sc2c1CCC2	inactive	
O=C(O)C1CCCN1C(=O)OCc1ccccc1 (centres undefined)	inactive	
CCOc1[nH]n(-c2ccc(Cl)cc2)c(=O)c1C=Nc1ccc(O)cc1	inactive	
Cc1ccc(NC(=O)CCC(=O)NNC(=O)c2ccco2)cc1C	inactive	

SMILES	AC50	activity, negative = inhibition
O=C(c1coc2ccccc2c1=O)N1CCN(c2cccc(C(F)(F)F)c2)CC1	inactive	
Cc1cc(C)c(S(=O)(=O)N2CCN(c3ccc([N+](=O)[O-])c(NCc4ccco4)c3)CC2)c(C)c1	inactive	
CCc1c(O)c2c(c(O)c1C(C)=O)C(=O)c1c(cc(O)c(C(=O)O)c1C(=O)O)C2=O		0.869% [at 11.4 µM] (inactive)
CC[N+](C)(CC)CCN1C(=O)c2ccccc2S1(=O)=O		-3.94% [at 11.4 µM] (inactive)
CNc1ncnc2c1ncn2[C@H]1C[C@H](OP(=O)(O)O)[C@H](COP(=O)(O)O)O1	5.01 µM (active)	
C[C@@]1(C(=O)O)NCCc2cc(O)c(O)cc21	inactive	
O=C(NCCCN1CCN(C2CCCCC2)CC1)Nc1ccccc1C(F)(F)F	5.01 µM (active)	
O=C(Nc1ccccc1)N1CC[C@@]2(CCCN(C(=O)c3cc(C(F)(F)F)cc(C(F)(F)F)c3)C2)C1	15.8 µM (active)	
COc1cc(OC)c(C2C(C(=O)Nc3ccc(C)cc3C)=C(C)Nc3ncnn32)cc1OC (centres undefined)	inactive	
CC[C@@H](c1ccccc1)n1c(=O)n2n(c1=O)[C@H]1[C@H](O)[C@H]3O[C@@H]3/C(=N/OC/C=C(\C)CCC=C(C)C)[C@@H]1CC2		3.1% [at 11.4 µM] (inactive)
Cc1ccnc(NS(=O)(=O)c2ccc(N)cc2)n1	inactive	
COCCSc1nnc(NC(=O)C(C)(C)C)s1	inactive	
O=C1[C@H]2[C@H]3[C@H](O)[C@H](O)C/C(=N/OC[C@@H](O)COCc4ccco4)[C@@H]3CC[C@@H]2C(=O)N1C[C@@H]1CCCO1		3.77% [at 11.4 µM] (inactive)
N[C@H](C(=O)O)[C@@H]1[C@@H](C(=O)O)C1(F)F	0.1 µM (active)	
C[C@@H](C(=O)O)[C@H]1C[C@]1(C)[C@H](NC(=O)OCc1ccccc1)c1ccccc1	inactive	
COc1cc(/C=C\C(=O)N2CCC=CC2=O)cc(OC)c1OC		-0.509% [at 25.6 µM] (inactive)
NC1=C(O)C(=O)[C@H](c2c[nH]c3ccc(OCc4ccccc4)cc23)O1		-2.34% [at 11.4 µM] (inactive)
O=C(NNC(=S)Nc1ccccc1)c1ccco1	inactive	
CC(=O)Nc1nc(NC(C)=O)c2[nH]c(CO)nc2n1		-2.84% [at 11.4 µM] (inactive)
COCCN1C(=O)C(=O)/C(=C(/O)c2cccc(OC)c2)C1c1ccco1 (centres undefined)	inactive	
Cc1cc(C)nc(NC(=O)CCCC(=O)O)c1	inactive	
COC(=O)[C@@]1(Cc2ccccc2)[C@H]2c3cc(C(=O)N4CCCC4)n(Cc4ccc(S(C)(=O)=O)cc4)c3C[C@H]2CN1C(=O)c1ccccc1	inactive	
